# KCNQ2 enhance: potentiators of rat KCNQ2 potassium channel | CHO-K1 KCNQ2, FluxOR thallium flux fluorescence; active compounds read high | B-score at 10 µM | 310,000 tested, 0.54% active | AID 2239, 2010;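 active = fluorescence ratio B-score at least 3 SD of library B-scores, with initial fluorescence B-score within 3 of them, cut at about 5.3 in these data; same plate scores as AID 2156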;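 also: B-score of peak minus minimum over baseline fluorescence ratio after K+ and Tl+ stimulus; positive B-score means potentiation of KCNQ2 with more thallium influx and brighter signal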
# KCNQ2 inh: rat KCNQ2 potassium channel inhibitors, primary screen, cell-based, CHO-K1, FluxOR thallium flux, B-score | 20 min; active compounds read low | B-score at 10 µM | 310,000 tested, 1.1% active | Potassium voltage-gated channel subfamily KQT member 2 (Rattus norvegicus), O88943 | AID 2156, 2009;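 active = fluorescence ratio B-score at most minus 3 library SDs, with starting brightness B-score within 2 library SDs, cut at about -5.5 in these data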
# Starred values were filed as active, the others as inactive; i = inactive; · = no result given. Shown are actives, neighbours in structure and some others; about 1.6% of the full set was active somewhere.
SMILES,KCNQ2 enhance,KCNQ2 inh
COc1ccc(N2CCCC2=N)c(OC)c1,0.45,i
Cc1cccc(CSc2nnc(-c3cccs3)n2Cc2ccco2)c1,-6.06,-6.06*
COCC(C)n1c(SCC(=O)N2CCc3ccccc3C2)nc2ccccc2c1=O (centres undefined),·,i
CC(C)(C)OC(=O)N1CC=C2C(C#N)=C(N)C(C#N)(C#N)C(c3cccs3)C2C1 (centres undefined),-6.19,-6.19*
N/C(=N\OC(=O)c1cc(-c2ccccc2)nc2ccccc12)c1ccc(Cl)cc1,-6.23,-6.23*
CC(Cc1nnc(N)s1)c1ccccc1 (centres undefined),·,i
COc1cccc(C2C(=O)N(C3CCCCC3)CC(=O)N2Cc2ccc(F)cc2)c1 (centres undefined),-6.98,-6.98*
COc1ccccc1COCC(O)CNCCc1ccc(C(F)(F)F)cc1 (centres undefined),·,i
COc1cc2c(cc1NC(=O)COC(=O)/C=C/c1ccc([N+](=O)[O-])cc1)oc1ccccc12,·,i
CC(C)(C)CN1CCN(CC#Cc2ccccc2)CC1CCO (centres undefined),·,i
CSc1nsc(SCC(=O)Nc2ccccc2F)n1,1.4,i
O=c1c2ccccc2nc(SCc2cc([N+](=O)[O-])cc3c2OCOC3)n1-c1ccccc1,-6.06,-6.06*
CCN(C)Cc1c(C(=O)N2CCc3ccccc3C2)nc2ccc(Cl)cn12,·,i
COc1cccc(C2c3[nH]c4ccccc4c3C[C@H]3C(=O)N(C4CC4)CC(=O)N23)c1 (some centres undefined),·,i
COc1cc(C(=O)OCC(=O)Nc2cccc(S(=O)(=O)N3CCCC3)c2)ccc1OCC(C)C,0.52,i
O=C(c1ccco1)N1CCCC(c2nc3c(nnn3Cc3cccc(Cl)c3)c(=O)[nH]2)C1 (centres undefined),0.55,i
COc1ccc2oc(C(=O)OCC(=O)c3ccc4c(c3)OCCO4)c(C)c2c1,·,i
CN(CC(=O)Nc1ccc(Cl)cc1)C(=O)c1cc(-c2cccs2)nn1-c1ccccc1,-7.63,-7.63*
Cc1ccc2c(c1)c1c(c(=O)n(-c3ccccc3C)c(=O)n1CC(=O)NCC1CCCO1)n2C (centres undefined),·,i
N#Cc1nc(COc2ccccc2)oc1N1CCN(c2cccc(Cl)c2)CC1,-5.87,-5.87*
COc1ccc(C(=O)NN/C(C)=C/C(=O)C(F)(F)C(F)(F)C(F)(F)F)cc1,10*,i
O=C(NC(=S)Nc1ccc(CN2CCCCC2)cc1)c1cccc(OCc2ccccc2)c1,-6.05,-6.05*
O=C(COc1ccc(F)cc1Cl)N(Cc1nnc(-c2ccccc2Cl)o1)C1CC1,·,i
COc1cc(OC)cc(C(=O)Nc2nc(CC(=O)NCc3ccccc3OC)cs2)c1,-6.58,-6.58*
CCN(CC)CCNC(=O)c1ccc(NC(=O)Cc2ccsc2)cc1,1.14,i
SMILES,KCNQ2 enhance,KCNQ2 inh
COc1cccc(CN(C)C(=O)c2cc(-c3ccc(OC)c(OC)c3)nc3ccccc23)c1,-6.04,-6.04*
O=C(COc1ccc(Cl)cc1)NCCSCc1cccc(Cl)c1,-7.45,-7.45*
O=C(CCCCCNC(=O)c1ccccc1Br)N=Nc1c(O)[nH]c2ccccc12,·,i
C(=N\Nc1ccccc1)/c1nc2ccccc2s1,0.67,i
COc1ccc(C(=O)NC(Cc2c[nH]c3ccccc23)C(=O)O)cc1 (centres undefined),·,i
c1ccc(C2C/C(=N\N3CCOCC3)c3ccccc3O2)cc1 (centres undefined),·,i
O=C(Nc1ccccc1)c1cn(CCBr)cn1,0.81,i
NC(N)=N/N=C/c1ccccc1,·,i
S=C(Nc1ccc(CN2CCCCC2)cc1)Nc1cccc(Cl)c1Cl,0.04,i
CCN1CCN(c2ccc(S(=O)(=O)N3CCOCC3)cc2NC(=O)C(C)Oc2ccc(Cl)cc2)CC1 (centres undefined),0.11,i
O=S(=O)(c1ccc(OC(F)(F)F)cc1)N1CCCC(c2ccccc2)C1 (centres undefined),-5.72,-5.72*
Cc1cc(Cl)ccc1OCC(=O)NCCC(=O)O,1.02,i
NC(=O)c1cc(C(=O)Cc2ccc(Cl)cc2)c[nH]1,·,i
CCn1c(SCC(=O)Nc2ccc(F)cc2)nnc1-c1cnccn1,0.1,i
COc1cccc(-n2c(SCC(=O)Nc3sc4c(c3C(N)=O)CCC4)nc3ccccc3c2=O)c1,-6.09,-6.09*
CN(C)c1ccc(C(c2ccc(N(C)C)cc2)c2ccc([N+](=O)[O-])cc2)cc1,-6.58,-6.58*
CN(C)CCN1C(=O)C2C(C(=O)Nc3cc(Cl)cc(Cl)c3)C3C=CC2(O3)C1C(=O)NC1CCCCC1 (centres undefined),·,i
CC(C)CC(=O)Nc1nnc(S(=O)(=O)N2c3ccccc3CC2C)s1 (centres undefined),·,i
COc1ccccc1CNc1ncc(-c2ccc(F)cc2)n1C,0.13,i
Cc1ccc(NC(=O)c2sccc2SCc2cccc(C(F)(F)F)c2)cc1,-6.81,-6.81*
